High-throughput results as filed in PubChem.
BRCA1 expr up = activators of BRCA1 expression; actives 1.1% (n = 380,000); Potency, µM (doses to about 46.1 µM), without a hit: at the highest dose activation, usual class: activators; MCF7-BRCA1-FFLuc reporter, luminescence, 48 h; response scale: scaled: vehicle 0%, 10 µM genistein 100%; AID 624202; further: nearly all actives have a fitted effect of over 80% in size
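48 h compound treatment of MCF7-BRCA1-FFLuc cells (phenol-red free MEM, 37 °C), then 15 min with luciferase substrate and luminescence imaging.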
VDR inhibitor = inhibitors of human vitamin D receptor | Potency, µM, for inactives: max response, negative = inhibition, hits mostly inhibitors | actives 0.93% (n = 400,000) | AID 504847 | VDR-SRC2-3 peptide fluorescence polarization, 2 h; further: on the % scale 0 is the no-effect control and ±100 the full control effect
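VDR–SRC2-3 interaction, FP format. Cmpds 23 nl via pintool, brief spin, 2 h ambient incubation.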
Tb PFK inh = inhibitors of T. brucei phosphofructokinase; Potency, µM (highest dose often 57.5 µM), for inactives: top-dose activity, negative = inhibition, most hits filed as inhibitors; O15648; T. brucei PFK, ADP-Glo luminescence; actives 0.17% (n = 330,000); AID 485367;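 further: 0% = uninhibited 1x PFK enzyme wells and -100% = no-enzyme wells; nearly all actives have a fitted effect of over 60% in size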
Target sequence (O15648 whole entry, looked up): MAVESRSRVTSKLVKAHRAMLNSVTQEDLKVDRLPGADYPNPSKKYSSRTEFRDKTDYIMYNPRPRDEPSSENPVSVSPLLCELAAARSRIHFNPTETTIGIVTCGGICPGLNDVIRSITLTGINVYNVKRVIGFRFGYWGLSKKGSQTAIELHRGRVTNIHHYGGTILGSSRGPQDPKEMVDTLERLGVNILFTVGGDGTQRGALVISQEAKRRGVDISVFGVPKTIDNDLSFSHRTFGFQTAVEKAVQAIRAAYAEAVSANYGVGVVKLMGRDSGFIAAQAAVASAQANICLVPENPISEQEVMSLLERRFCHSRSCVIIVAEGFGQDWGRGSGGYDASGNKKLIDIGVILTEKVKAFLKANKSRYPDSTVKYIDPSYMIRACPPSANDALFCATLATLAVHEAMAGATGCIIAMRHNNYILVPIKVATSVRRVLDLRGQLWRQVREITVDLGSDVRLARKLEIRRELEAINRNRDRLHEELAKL
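In TEA buffer at pH 8.0 with 5 mM MgCl2, enzyme (1.25 nM) converted F6P (0.5 mM) and ATP (0.1 mM) for 45 min at room temperature. ADP product was read by luciferase luminescence.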
PLK1 PBD block = PLK1 (human) polo-box domain binding inhibition | P53350 | Plk1 PBD binding of FITC phosphopeptide, fluorescence polarization | Potency, µM, for inactives: max response, negative = inhibition, usual class: inhibitors | actives 2.8% (n = 360,000) | AID 720504; further: series mostly up to about 57 µM; on the % scale 0 is the no-effect control and ±100 the full control effect; nearly all actives have a fitted effect of over 65% in size
Active calls of the source: *; u = inconclusive; x = not tested or not shown; ! = not confirmed by another sample. The list is not random: actives were taken first. Their share in the collection is about 3.9%. The call rests on the fitted dose curve; in most records, active means well fitted curve in the direction sought with a large enough effect; inconclusive means small, poorly fitted or top-dose-only effect, or another doubt; inactive means no such curve, though single readings can be large; an effect the other way counts as inactive or inconclusive. Potency means the concentration at half of the fitted maximal effect.

SMILES | BRCA1 expr up | VDR inhibitor | Tb PFK inh | PLK1 PBD block
O=[N+]([O-])c1cccnc1Oc1cc(Cl)c(Cl)cc1Cl | 9.4% | x | x | 16.8µM*
COc1cc2c(C#N)c(N3CCCC3)nc(N)c2c(N)n1 | -34.2% | 28.2µM*! | 1.4% | -11.4%
CN(C)S(=O)(=O)c1cccc(-c2nnc(SCc3cc(Cl)cc4c3OCOC4)n2N)c1 | -15.9% | u | -3.1% | 9.47µM*
Cc1c(C(=O)NC2CC2)oc2ccccc12 | 22.7% | -6.4% | -3.9% | -10.3%
CCc1ncc(C(O)c2ccc(Cl)cc2)n1Cc1ccccc1 (stereo not given) | -26.5% | x | x | 1.6%
COc1ccc(OC)c(CNC(=O)Cc2ccc(NC(=O)N3CCCCc4ccccc43)cc2)c1 | 0.0% | 13.0% | x | x
O=C(Nc1ccc(CN2CCOCC2)cc1)c1ccccc1F | 70.4% | 9.1% | -3.1% | -4.3%
Cc1cc(S(=O)(=O)Nc2ccc(-c3ccc(N4CCCCCC4)nn3)cc2)c(C)cc1Cl | x | 19.3% | x | x
Oc1cccc2oc(=S)[nH]c12 | -22.5% | -5.6% | x | -9.7%
CCOC(=O)c1c(C)[nH]c(C)c1S(=O)(=O)N1CCC(C(=O)NCc2cccc(OC)c2)CC1 | 19.8% | 8.6% | x | x
Cc1cc(Cl)ccc1NC(=O)Cn1nc(C)c2c(C)n(-c3ccccc3)nc2c1=O | x | -2.1% | x | x
CCCc1cc(C(=O)Nc2cccc(Cl)c2)no1 | u | -6.5% | -9.3% | 0.1%
CN(C(=O)c1ccc2c(Cl)c3c(nc2c1)CCC3)c1ccccc1 | 6.31µM* | 1.8% | -1.4% | -3.0%
O=C(O)c1cc(N=Nc2ccc(O)c(C(=O)O)c2)ccc1O | x | -9.6% | x | x
Cc1ccc2nc(-c3ccncc3)[nH]c2c1 | 2.82µM* | 12.4% | -4.6% | 7.6%
COc1ccc(/C=N/Nc2ncccc2[N+](=O)[O-])c(OC)c1 | 14.1µM* | -16.7% | -17.3% | -4.8%
COc1ccc(C(=O)CC2(O)C(=O)N(CCc3ccccc3)c3ccc(Br)cc32)cc1OC (stereo not given) | x | -11.3% | x | x
COc1ccc(C)cc1Nc1nc(C)nc2sc(C)cc12 | -39.6% | u | 1.2% | 29.9µM*
Cc1ccc(C)c(NC(=S)N2CCN(c3cccc(C(F)(F)F)c3)CC2)c1 | -2.2% | 8.2% | -2.9% | -6.0%
COc1cc(OC)cc(C(=O)N[C@H](C(=O)OCC(=O)c2ccc3c(c2)NC(=O)CO3)C(C)C)c1 | -15.8% | 3.9% | -3.2% | -12.2%
COc1ccc(Cl)cc1CNC[C@H]1O[C@@H](n2cnc3c(=O)[nH]c(N)nc32)[C@H](O)[C@@H]1O | 14.4% | x | x | -10.0%
CCNc1ccc(C(=O)OCC(=O)N2CCCC2)cc1[N+](=O)[O-] | -15.5% | u | 0.8% | 26.7µM*
CCN1CCN(c2ccc(NC(=O)c3ccccc3F)cc2Cl)CC1 | 7.08µM* | -7.2% | -5.6% | -7.1%
O=C(Nc1nc(-c2ccc(Cl)cc2Cl)cs1)C1CCCO1 (stereo not given) | 0.9% | 5.2% | -6.8% | -3.9%
COc1ccc(OC)c(C2CC(=O)NC(SC)=C2C#N)c1 (stereo not given) | 15.7% | -7.8% | -2.5% | -4.7%
SMILES | BRCA1 expr up | VDR inhibitor | Tb PFK inh | PLK1 PBD block
O=C(O)Cc1ccc(C(=O)CSc2ccccc2)s1 | 24.8% | u | -27.1% | 11.9µM*
CCC(C)Nc1nc(-c2ccc3c(c2)NC(=O)CO3)cs1 (stereo not given) | 66.4% | -18.9% | 4.2% | 29.9µM*
Cc1cc(Cn2nnnc2-c2ccncc2)cc(C)c1O | -1.9% | 4.4% | 3.6% | 37.7µM*
O=C(Nc1ccc(C(=O)O)cc1)/C(=C\c1ccco1)NC(=O)c1ccccc1 | -14.5% | -10.9% | 14.0% | -12.6%
O=C(CSc1ccccc1Cl)c1ccco1 | 87.9% | u | u | 21.2µM*
COc1ccc(C2Nc3ccccc3C(=O)N2NS(C)(=O)=O)c(OC)c1 (stereo not given) | -15.4% | u | -25.5% | 21.2µM*
COc1ccc(-c2csc3nc(-c4cccnc4)nc(Cl)c23)cc1OC | -26.2% | u | -0.1% | 26.7µM*
c1ccc(Cn2nnnc2-c2ccco2)cc1 | 4.2% | -6.6% | -2.3% | -4.4%
CCC[C@H](N[C@@H](C)C(=O)N1[C@@H]2CCCC[C@H]2C[C@H]1C(=O)O)C(=O)OCC | x | 9.4% | x | x
Cc1ccc2c(Cl)c(C(=O)NC3CC3)sc2c1 | 2.82µM* | -7.5% | 0.0% | -8.2%
CCCCOc1cccc(C(=O)N(Cc2ccc(Cl)cc2)C2CCS(=O)(=O)C2)c1 (stereo not given) | x | 6.4% | x | x
Cc1ccc(C)c(N(C(=O)CCC(=O)Nc2cc(C)on2)C(C(=O)NC2CCCC2)c2ccco2)c1 (stereo not given) | -17.9% | -3.8% | 2.2% | 3.77µM*
CC(O)CSc1nc2c(c(=O)[nH]c(=O)n2C)n1CC(O)COc1ccccc1 (stereo not given) | -0.3% | u | -6.8% | 26.7µM*
O=C(Oc1ccc(-c2ccccc2)cc1)N1CCCCC1 | 7.08µM* | 3.1% | x | -3.0%
CC(C)OC(=O)c1cn(-c2ccccc2)nc1-c1ccco1 | -61.1% | 79.4µM* | u | u
Cn1nc(-c2cccnc2)nc2c(=O)n(C)c(=O)nc1-2 | -79.7% | -8.1% | x | x
NCCOB(c1ccccc1)c1ccccc1 | x | 14.1µM* | x | x
COc1ccc(NC(=O)c2ccc(COc3ccccc3OC)o2)cc1OC | 7.0% | -15.8% | -3.8% | 29.9µM*
CCCCn1c(=O)c2oc3ccccc3c2n(CC(=O)Nc2ccc(CC)cc2)c1=O | x | 3.3% | x | x
CCOc1cc(C(=O)NCc2nc(-c3cccc(C)c3)no2)cc(OCC)c1OCC | x | -5.6% | x | x
C[C@@H]1CN([C@@H](C)CO)C(=O)CCCn2cc(nn2)CO[C@H]1CN(C)C(=O)c1cc(-c2ccccc2)on1 | 2.6% | x | x | -4.8%
NCCOc1ccccc1OCCN | -19.0% | 16.2% | -2.1% | -4.8%
O=C(CCCN1C(=O)/C(=C\c2ccccc2)SC1=S)Nc1ccc(C(=O)O)cc1 | -47.6% | u | -2.0% | -21.3%
C/C(=N\NC(=O)c1ccccc1)c1ccccc1Br | 11.2µM* | 0.7% | -7.4% | -12.6%
CNc1ccccc1C(C)(C)c1cc(C)[nH]n1 | -3.5% | u | -0.4% | 8.44µM*
SMILES | BRCA1 expr up | VDR inhibitor | Tb PFK inh | PLK1 PBD block
O=C(NCC1CCCO1)Nc1ccc(Cl)cc1 (stereo not given) | 10µM* | -9.9% | x | -1.7%
CCc1ccc(NCc2cc3cc4c(cc3n(CC(=O)Nc3ccccc3OC)c2=O)OCCO4)cc1 | 4.2% | -5.3% | x | x
CC(C)(C)Nc1oc(-c2ccccc2)nc1-c1ccccc1 | x | -3.6% | x | x
CCOC(=O)C1=C(C)N(C)C(=O)NC1c1cccc2ccccc12 (stereo not given) | -0.2% | u | -2.9% | 10.6µM*
CCCCC(=O)N(c1ccc(C(=O)O)cc1)c1nc(-c2ccc(Cl)cc2)c(CC)s1 | 12.4% | -18.3% | -2.8% | 26.7µM*
Cc1ccc(NC(=O)Cn2cc(C(=O)C3CCCCC3)c3ccccc32)cc1 | x | 13.2% | x | x
